Compound activity from PubChem BioAssay.
An excerpt weighted towards active compounds, which were near 4% of everything screened.
Jurkat NFkB inh = inhibitors of the PMA/ionomycin-induced NF-kB reporter in Jurkat cells. PMA/ionomycin-induced NF-kB luciferase reporter, luminescence. inhibition, % at 4 µM. 330,000 tested, 0.53% active; in the data active means inhibition above about 50%
Mdm2 MdmX PPI = disrupts the human Mdm2-MdmX interaction; O15151+Q00987; SaOS-2 split-luciferase Mdm2/MdmX complementation, luminescence; inhibition, % at 8 µM; 330,000 tested, 3% active; AID 485346;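 active means inhibition of at least 50% at 8 µM in the primary screen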
Target sequence (O15151 whole entry, looked up): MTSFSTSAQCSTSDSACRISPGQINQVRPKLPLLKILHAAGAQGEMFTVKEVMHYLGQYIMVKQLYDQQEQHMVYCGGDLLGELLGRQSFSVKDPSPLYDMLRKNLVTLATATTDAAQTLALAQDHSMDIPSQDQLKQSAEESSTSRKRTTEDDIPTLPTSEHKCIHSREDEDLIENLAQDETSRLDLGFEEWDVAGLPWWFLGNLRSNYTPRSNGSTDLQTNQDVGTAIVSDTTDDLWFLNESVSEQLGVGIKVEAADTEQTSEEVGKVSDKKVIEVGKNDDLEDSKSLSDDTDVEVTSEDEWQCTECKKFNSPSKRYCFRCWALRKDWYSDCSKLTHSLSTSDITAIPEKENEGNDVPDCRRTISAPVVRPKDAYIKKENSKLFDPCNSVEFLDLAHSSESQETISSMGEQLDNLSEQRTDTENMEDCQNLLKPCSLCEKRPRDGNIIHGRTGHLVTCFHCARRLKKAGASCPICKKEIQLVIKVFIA
Target sequence (Q00987 whole entry, looked up): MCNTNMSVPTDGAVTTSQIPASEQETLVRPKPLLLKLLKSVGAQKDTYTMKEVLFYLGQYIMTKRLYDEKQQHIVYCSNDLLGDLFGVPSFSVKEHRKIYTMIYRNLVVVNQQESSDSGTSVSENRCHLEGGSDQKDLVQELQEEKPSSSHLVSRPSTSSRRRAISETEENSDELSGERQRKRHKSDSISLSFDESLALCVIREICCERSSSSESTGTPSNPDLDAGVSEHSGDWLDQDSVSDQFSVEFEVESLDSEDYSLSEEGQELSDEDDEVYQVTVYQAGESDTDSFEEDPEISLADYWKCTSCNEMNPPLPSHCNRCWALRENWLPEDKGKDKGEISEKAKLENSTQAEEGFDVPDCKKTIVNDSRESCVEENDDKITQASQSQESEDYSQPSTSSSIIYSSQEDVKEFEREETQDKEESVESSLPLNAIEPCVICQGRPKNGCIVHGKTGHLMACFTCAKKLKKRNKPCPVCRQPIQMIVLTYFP
697 NFkB inh = inhibitors of the PMA/ionomycin-induced NF-kB reporter in 697 B cells; inhibition, % at 4 µM; 697 B-cell NF-kB luciferase reporter, 16 h; 330,000 tested, 0.33% active; in the data active means inhibition above about 35%
Gli-Sufu block = Gli-Sufu pathway antagonism | inhibition, % at 5 µM | Sufu-KO-LIGHT fibroblasts, Gli luciferase reporter luminescence | 340,000 tested, 0.74% active;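 active means inhibition above about 55%, limit read from the data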;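 further: 0% = DMSO-treated cells and 100% = wells with medium but no cells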
Beta apoptosis = beta cell apoptosis inhibition; INS-1E cytokine-induced death, ATP luminescence, 48 h; percent of positive-control rescue, neutral wells zero; 300,000 tested, 0.8% active; protection from apoptosis, % (test concentration not listed); AID 435005;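 active means Every replicate reaches about 75%, or at least half do and their mean reaches it too, limit read from the data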;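 further: 0% = cytokine-treated negative control wells and 100% = positive control rescue; higher means more ATP so stronger rescue from cytokine killing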
Mdm2 MdmX conf = confirmation of human Mdm2/MdmX interaction inhibitors; inhibition, % at 8 µM; AID 489028; shares compounds with Mdm2 MdmX PPI; 10,000 tested, 55% active; Mdm2-MdmX binding, luminescent assay; in the data active means inhibition above about 40%
Full FLuc ctr = inhibits full-length luciferase, flagging false Mdm2/MdmX hits; AID 504607; 6,200 tested, 77% active; shares compounds with Mdm2 MdmX PPI; SaOS-2 full-length luciferase counterscreen, luminescence; inhibition, % at 8 µM;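 active means mean inhibition at 8 µM reaching about 37%, which flags the compound as non-specific, limit read from the data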;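 further: p53-null SaOS-2 cells with luciferase driven by a doxycycline-inducible promoter; compound on cells about two nights before reading with doxycycline added after day one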
* marks the source's active call; other numbers are inactive results; · = no result shown.

SMILES	Jurkat NFkB inh	Mdm2 MdmX PPI	697 NFkB inh	Gli-Sufu block	Beta apoptosis	Mdm2 MdmX conf	others
COc1ccc(OCC(=O)c2c[nH]c3ccccc23)cc1	-45	-65	-20	-25	-3	·
CCOc1cc(/C=C(\C#N)c2nc3ccccc3[nH]2)ccc1OC(C)C(=O)O (centres undefined)	0	16	18	3	-7	·
COc1cccc(/C=N/n2c(N)c(S(=O)(=O)c3cccs3)c3nc4ccccc4nc32)c1	-7	25	26	-2	5	·
COc1ccc(Sc2nnc(Cc3ccccc3)c3ccccc23)cc1	-9	72*	-15	8	-7	48*	Full FLuc ctr=88*
CCN(CC)S(=O)(=O)c1cccc(C(=O)N/N=C(\C)c2ccc(O)cc2O)c1	25	73*	5	-4	·	57*	Full FLuc ctr=106*
Cc1ccc(/C=C2/SC(=S)N(CCC(=O)N3CCN(C)CC3)C2=O)cc1	-3	48	5	0	-54	·
COc1ccccc1C(CCNCc1ccccc1)c1ccc(OC(C)C)cc1 (centres undefined)	16	61*	-23	32	23	36
N#CCC(=O)Nc1ccc(C(=O)OC(C(=O)Nc2cc(C(F)(F)F)ccc2Cl)c2ccccc2)cc1 (centres undefined)	11	52*	7	-19	-6	39	Full FLuc ctr=71*
N#CCC(=O)N/N=C/c1cn(Cc2ccccc2C#N)c2ccccc12	3	23	16	1	-1	·
CCOc1cc(NC(=O)CCl)c(OCC)cc1NC(=O)CCl	3	96*	-26	2	-3	80*	Full FLuc ctr=60*
CC(C)(C)OC(=O)NCCCC[C@H](NC(=O)c1[nH]cnc1C(=O)Nc1ccc(Cl)cc1)C(=O)OC(C)(C)C	7	56*	3	6	32	5
O=C(Cn1cc(C(=O)C(F)(F)F)c2ccccc21)N1CCOCC1	-16	8	-23	2	-2	·
CCOc1ccc(S(=O)(=O)N(CC(=O)NC2CCCC2)c2ccc(F)cc2)cc1	0	-1	15	-7	1	·
O=C(/C=C/c1ccccc1)NNC1=NS(=O)(=O)c2ccccc21	-19	4	16	0	0	·
O=C(NC1CC1)c1c(O)c2ccccc2[nH]c1=O	-13	59*	-16	-16	-1	-6
c1ccc(-c2nc3ccccn3c2NC2CCCC2)nc1	-4	30	-16	8	·	·
COc1ccc(/C=C/C(=O)c2ccc[nH]2)c(OC)c1OC	-32	8	-18	-17	-8	·
O=[N+]([O-])c1ccc2nc(-[n+]3c(-c4ccccc4)cc(-c4ccccc4)cc3-c3ccccc3)[nH]c2c1	7	81*	-6	12	45	62*	Full FLuc ctr=57*
Cc1nc(NC(=O)/C=C/c2ccccc2)n[nH]1	8	56*	-15	-1	-37	40*	Full FLuc ctr=33
Cc1ccccc1C(=O)N1CCN(c2ccc(NC(=O)c3cccc(OC(C)C)c3)cc2)CC1	19	53*	-61	24	11	45*	Full FLuc ctr=55*
CCc1c2ccccc2nn1-c1ccccc1C(=O)C(C)=O	-5	14	-4	15	0	·
N#CC(C#N)=c1ccc2c(c1)N1C(c3ccccc3)=CC(c3ccccc3)C3CCCCC31N=2 (centres undefined)	8	61*	3	3	0	32
CC[C@]12c3[nH]c4cc(-c5ccco5)ccc4c3CCN1C(=O)[C@@H](CC(=O)NCC13CC4CC(CC(C4)C1)C3)C[C@@H]2C(=O)N1CCN(C(=O)C2CC2)CC1	·	78*	-12	4	·	-14
CN1CCCC(CN2c3ccccc3Sc3ccccc32)C1 (centres undefined)	-14	51*	12	7	·	19
CCOc1ccc(CN(C(=O)c2cc3ccccc3oc2=O)C2CCS(=O)(=O)C2)cc1 (centres undefined)	-13	-17	-2	-9	2	·
SMILES	Jurkat NFkB inh	Mdm2 MdmX PPI	697 NFkB inh	Gli-Sufu block	Beta apoptosis	Mdm2 MdmX conf	others
CC1CCC(NC(=O)COC(=O)c2cccnc2Cl)CC1 (centres undefined)	1	-13	16	-7	·	·
COC(=O)c1[nH]c2c(c1C)C(=O)CC(c1ccc(OC)c(OC)c1)C2 (centres undefined)	-14	8	-34	2	0	·
CCCCCn1c(CCC(=O)Oc2ccccc2OC)nc2c1c(=O)[nH]c(=O)n2CCCC	9	2	-8	-1	-6	·
COC(=O)c1cc(=O)n(Cc2cccs2)c(=Nc2ccccc2)s1	-18	43	1	10	-1	·
O=C(COC(=O)c1ccccc1[N+](=O)[O-])c1ccc2c(c1)OCO2	-33	53*	-21	-20	-9	83*	Full FLuc ctr=148*
Cc1ccc(F)cc1NC(=O)CSCc1nc2sc(C)c(C)c2c(=O)[nH]1	7	-23	18	-11	-2	·
COc1ccc(-c2cc(=O)oc3c(C)c(O)ccc23)cc1	-19	65*	-17	0	-8	81*	Full FLuc ctr=53*
COc1ccc(/C=C2\CCCCC2=O)cc1	-6	-4	-33	-5	-4	·
CCOC(=O)Cn1cc(/C=N/NC(=O)CC#N)c2ccccc21	-5	22	0	-3	-4	·
CC1CC1C(=O)N(C)CC(=O)Nc1ccccc1Br (centres undefined)	6	3	7	-5	-9	·
COc1ccc(-c2nc(-c3ccc(NC(=O)c4ccc(Br)o4)cc3)no2)cc1OC	-62	78*	-40	-17	·	-21
CCN(C(=O)CSc1nnc(C(C)N(C)C)n1-c1ccc(F)cc1)C1CCS(=O)(=O)C1 (centres undefined)	-2	4	6	-3	·	·
Cc1ccc2nc(NC(=O)c3cccc(-c4cc5ccccc5oc4=O)c3)sc2c1	-23	81*	-118	-84	56	68*	Full FLuc ctr=105*
O=C(CCl)Nc1cccc(S(=O)(=O)N2CCCCCC2)c1	21	98*	17	12	-9	44*	Full FLuc ctr=24
Cc1ccc(C)c(NC(=S)NCc2ccc3[nH]c4c(c3c2)CCCC4)c1	15	64*	-10	2	42	13
Cn1nc(C(F)(F)F)c2cc(C(=O)Nc3ccc(C(F)(F)F)cc3)sc21	7	61*	-6	19	35	12
Cc1nc(N2CCN(C)CC2)c2c(C)c(C(=O)Nc3ccc(C)c(F)c3)sc2n1	10	50*	9	6	-11	34
C/C(=N\NC(=O)c1cc2ccccc2cc1O)c1ccccn1	-7	53*	-183	90*	99*	54*	Full FLuc ctr=24
NS(=O)(=O)c1cccc(NC(=O)COC(=O)CCCc2c[nH]c3ccccc23)c1	3	10	23	-3	-3	·
